Test results as given in PubChem BioAssay AID2283105 (EPA ToxCast).
The source made the active and inactive calls. The calls were made as follows: active = hit-call score of the fitted dose curve at least 0.9, where 1 is the maximum; inactive = score below 0.9.

Molecular target: human CYP2E1, CYP2E1 (gene 1571) (UniProt P05181)
Experiment: NVS_ADME_hCYP2E1: NovaScreen (NVS) CYP450-related Enzyme Activity (ADME) Assay for human CYP2E1
Procedure: NVS_ADME_hCYP2E1 is a biochemical, single-readout assay that uses extracted gene-proteins in a cell-free assay. Measurements were taken 0.5 hour after chemical dosing in a 96-well plate.NVS_ADME_hCYP2E1 is one of one assay component(s) measured or calculated from the NVS_ADME_hCYP2E1 assay. It is designed to make measurements of enzyme activity, a form of enzyme reporter, as detected with fluorescence intensity signals by Fluorescence technology.Data from the assay component NVS_ADME_hCYP2E1 was analyzed into 1 assay endpoint. This assay endpoint, NVS_ADME_hCYP2E1, was analyzed in the positive analysis fitting direction relative to Acetonitrile as the negative control and baseline of activity. Using a type of enzyme reporter, loss-of-signal activity can be used to understand changes in the enzymatic activity as they relate to the gene CYP2E1. Furthermore, this assay endpoint can be referred to as a primary readout, because this assay has produced multiple assay endpoints where this one serves a enzymatic activity function. To generalize the intended target to other relatable targets, this assay endpoint is annotated to the cyp intended target family, where the subfamily is xenobiotic metabolism. […]

Chain of human CYP2E1, CYP2E1 (gene 1571) (P05181 whole entry, looked up): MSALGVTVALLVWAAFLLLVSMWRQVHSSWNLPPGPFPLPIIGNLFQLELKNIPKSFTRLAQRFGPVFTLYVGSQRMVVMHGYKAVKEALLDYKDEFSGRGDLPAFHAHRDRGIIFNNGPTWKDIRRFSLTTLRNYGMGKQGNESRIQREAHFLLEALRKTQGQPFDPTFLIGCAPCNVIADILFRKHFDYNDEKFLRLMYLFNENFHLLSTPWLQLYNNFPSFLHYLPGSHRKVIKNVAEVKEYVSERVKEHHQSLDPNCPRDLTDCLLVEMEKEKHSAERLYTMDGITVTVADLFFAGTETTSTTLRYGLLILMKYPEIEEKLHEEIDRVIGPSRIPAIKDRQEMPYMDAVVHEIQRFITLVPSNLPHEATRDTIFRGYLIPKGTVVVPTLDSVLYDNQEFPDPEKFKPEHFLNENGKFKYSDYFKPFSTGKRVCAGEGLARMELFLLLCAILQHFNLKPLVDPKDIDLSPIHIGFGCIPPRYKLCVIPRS

N#CSCSc1nc2ccccc2s1
AC50: 5.32 µM (active)
